# Measured values from PubChem BioAssay.
# Experiment: anti-His antibody binders, primary screen, artefact control for SMM control protein annotation, biochemical, small-molecule microarray, 635 nm fluorescence (AID 1128);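 note: score merges feature fluorescence with signal-to-noise for each printed compound spot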
# Settings: anti-His Alexa647 antibody binding, higher = more signal
row,SMILES,composite z-score
1,COc1cccc([C@@H]2[C@@H](C)CC[C@H]3C(=O)N4[C@H](c5cccc(OC)c5)[C@@H](C)CC[C@H]4C(=O)N23)c1,0.584
2,CO[C@H]1COC(=O)[C@H](Cc2ccccc2)NC(=O)CC=C[C@@H](C)[C@H](OC)COC(=O)CC=C[C@@H]1C,0.809
3,CO[C@H]1COC(=O)[C@@H](OCc2ccccc2)C=C[C@H](C)[C@@H](OC)COC(=O)[C@H](OCc2ccccc2)C=C[C@@H]1C,-0.12
4,O=C1O[C@@H](c2ccccc2)[C@@H](c2ccccc2)N2[C@@H](c3ccc(O)cc3)[C@]3(C(=O)Nc4ccccc43)[C@@H](C(=O)N3CCN(c4ncccn4)CC3)[C@H]12,0.265
5,O=C1O[C@@H](c2ccccc2)[C@@H](c2ccccc2)N2[C@@H](c3ccc(O)cc3)[C@]3(C(=O)Nc4ccc(C#CC5(O)CCCCCC5)cc43)[C@@H](C(=O)Nc3nc4ccccc4s3)[C@H]12,1.87
6,C=CC[C@]1(C(N)=O)N=C(c2ccc(OCCCO)cc2)O[C@H]1c1ccccc1CN=[N+]=[N-],3.2
7,COCCOC(=O)N1C(=O)[C@@]2(c3cc(C#CCCO)ccc31)[C@H](C(=O)N1CCCCCCC1)[C@H]1C(=O)O[C@H](c3ccccc3)[C@H](c3ccccc3)N1[C@@H]2c1ccc(O)cc1,1.12
8,C=CCOC(=O)[C@@H]1[C@H]2C(=O)O[C@H](c3ccccc3)[C@H](c3ccccc3)N2[C@H](c2ccc(OCCOC(=O)[C@H]3C[C@H]4C(=O)N5CCC[C@H]5C(=O)N4[C@H]3c3ccc(O)cc3)cc2)[C@@]12C(=O)Nc1ccccc12,0.912
9,CO[C@H]1COC(=O)CC=C[C@@H](C)COC(=O)[C@@H](C)NC(=O)CC=C[C@@H]1C,-0.505
10,C=CCN1C(=O)[C@@]2(O[C@@H](CCn3cc([C@H](O)c4ccccc4)nn3)[C@H]([Si](C)(C)c3ccc(OC)cc3)[C@H]2C)c2cc(N3CCOC3=O)ccc21,1.34
11,CCCC/C=C/[C@H]([C@@H](O)Cc1ccccc1)N(CC#Cc1ccccc1)Cc1ccccc1Br,0.0428
12,CCOC(=O)[C@H]1C/C=C/C[C@H](C(=O)OCC)C(=O)O[C@H]2[C@@H](OC)O[C@H](CO)[C@@H](OC(=O)Nc3ccc(Br)cc3)[C@@H]2OC1=O,0.441
13,COC(=O)c1c(CC[C@@H](CO)NC(=O)N[C@H](Cn2cc(-c3cncn3C)nn2)C(C)C)oc(C(C)=O)c1C(=O)OC,1.15
14,COc1ccc([Si](C)(C)[C@H]2[C@H](CCO)O[C@@]3(C(=O)N(Cc4ccc(N5CCCCC5=O)cc4)c4ccccc43)[C@@H]2C)cc1,1.91
15,O=C1c2ccccc2[C@](Cc2ccccc2I)(C(=O)O)[C@H](c2ccc(CO)cc2)N1C1CCCCC1,1.52
16,CCCNC(=O)[C@@]1(Sc2ccc(C)cc2)CC(=O)N(Cc2ccccc2Cl)[C@@H]1c1ccc(CO)cc1,1.12
17,O=C(NCC(O)CO)[C@]1(Cc2ccccc2)N=C(c2ccc(OCCCO)cc2)O[C@@H]1c1ccccc1 (stereo partly specified),0.713
18,O=C(CS)NCCCCCNC(=O)[C@H]1C[C@H]2C(=O)N3CCC[C@H]3C(=O)N2[C@H]1c1ccc(O)cc1,0.215
19,COc1cccc([C@H]2N[C@H](C(=O)O)CC[C@@H]2C)c1,0.184
20,CC(C)[Si]1(C(C)C)O[C@@H](c2ccccc2)c2cc(C3CC3)nc(-c3ccc(Oc4ccccc4)cc3)c21,-1.14
21,CC(=O)Nc1ccc([C@H]2[C@H](C)CC[C@H]3C(=O)N4[C@@H](CC[C@@H](C)[C@@H]4c4ccc(NC(C)=O)cc4)C(=O)N32)cc1,2.46
22,COc1cc2c(cc1OC)CN(C(=O)[C@@H]1[C@H]3C(=O)O[C@H](c4ccccc4)[C@H](c4ccccc4)N3[C@H](c3ccccc3OCCO)[C@@]13C(=O)Nc1ccccc13)CC2,2.5
23,[N-]=[N+]=NCc1ccccc1C[C@@]1(C(=O)N2CCOCC2)N=C(c2ccc(OCCCO)cc2)O[C@@H]1c1ccccc1N=[N+]=[N-],1.8
24,C=CC[C@]1(C(=O)OC)N=C(c2ccc(OCCCO)cc2)O[C@H]1c1ccccc1CN=[N+]=[N-],1.39
25,CO[C@]12C=C(Br)[C@@H](C[C@@H]1c1ccccc1)[C@@]1(CO1)C2=O,-0.22
26,C[C@]1(C(=O)NCc2ccccc2)c2ccccc2C(=O)N(Cc2cc(C(F)(F)F)cc(C(F)(F)F)c2)[C@H]1c1ccc(CO)cc1,-0.152
